Experimental data from PubChem BioAssay AID1159580 (chemical genetic matrix, 2015).
Hit rate of the full screen: of about 5,500 compounds, about 2,000 (36%) were called active. Inconclusive results (about 18%) are left out. Cut-off read from the data, not from the text of the source: active = normalized growth mostly below about 0.91 (no sharp cut-off); inconclusive = no clear call, values can overlap the other calls; inactive = mostly above about 0.92. The list shows a part of the results.

Test: chemical genetic growth profiling, strain panel (AID 1159580);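 note: tested at 20 µM; growth read once vehicle control cultures reached saturation at 30 °C; 1 = growth at the plate median or of vehicle wells; lower values mean less growth of the strain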
Settings: growth OD

Measured: normalized growth

O=C(OC[C@H]1O[C@H](OC(=O)c2cc(O)c(O)c(OC(=O)c3cc(O)c(O)c(O)c3)c2)[C@H](OC(=O)c2cc(O)c(O)c(OC(=O)c3cc(O)c(O)c(O)c3)c2)[C@@H](OC(=O)c2cc(O)c(O)c(OC(=O)c3cc(O)c(O)c(O)c3)c2)[C@@H]1OC(=O)c1cc(O)c(O)c(OC(=O)c2cc(O)c(O)c(O)c2)c1)c1cc(O)c(O)c(OC(=O)c2cc(O)c(O)c(O)c2)c1
inactive: S. cerevisiae deletion strains, locus YKR026C, strain gcn3, hits give low values 1.03 | S. cerevisiae deletion strains, locus YKR091W, strain srl3, hits give low values 0.968 | S. cerevisiae deletion strains, locus YLL041C, strain sdh2, hits give low values 0.951 | S. cerevisiae deletion strains, locus YLR113W, strain HOG1, hits give low values 1.08 | S. cerevisiae deletion strains, locus YMR125W, strain sto1, hits give low values 1.04 | S. cerevisiae deletion strains, locus YNL183C, strain NPR1, hits give low values 0.988 | S. cerevisiae deletion strains, locus YNL248C, strain rpa49, hits give low values 0.922 | S. cerevisiae deletion strains, locus YNR049C, strain mso1, hits give low values 0.944 | S. cerevisiae deletion strains, locus YOL012C, strain htz1 0.275 | S. cerevisiae deletion strains, locus YOR231W, strain MKK1, hits give low values 1.04 | S. cerevisiae deletion strains, locus YPL256C, strain CLN2, hits give low values 1.14
active: S. cerevisiae deletion strains, locus YJR075W, strain HOC1, hits give low values 0.104 | S. cerevisiae deletion strains, locus YKL009W, strain mrt4, hits give low values 0.125 | S. cerevisiae deletion strains, locus YKL068W, hits give low values 0.082 | S. cerevisiae deletion strains, locus YKL085W, strain MDH1 (second series), hits give low values 0.0765 | S. cerevisiae deletion strains, locus YKL085W, strain MDH1, hits give low values 0.0765 | S. cerevisiae deletion strains, locus YKL160W, strain elf1, hits give low values 0.761 | S. cerevisiae deletion strains, locus YKL190W, strain CNB1, hits give low values 0.0756 | S. cerevisiae deletion strains, locus YKR001C, strain vps1, hits give low values 0.101 | S. cerevisiae deletion strains, locus YLL001W, strain dnm1, hits give low values 0.693 | S. cerevisiae deletion strains, locus YLL026W, hits give low values 0.689 | S. cerevisiae deletion strains, locus YLR027C, strain aat2, hits give low values 0.82 | S. cerevisiae deletion strains, locus YLR039C, strain RIC1, hits give low values 0.131 | S. cerevisiae deletion strains, locus YLR058C, strain SHM2, hits give low values 0.0679 | S. cerevisiae deletion strains, locus YLR102C, strain apc9, hits give low values 0.0965 | S. cerevisiae deletion strains, locus YLR221C, strain rsa3, hits give low values 0.785 | S. cerevisiae deletion strains, locus YLR258W, strain gsy2, hits give low values 0.807 | S. cerevisiae deletion strains, locus YLR262C, strain YPT6 (second series), hits give low values 0.596 | S. cerevisiae deletion strains, locus YLR262C, strain YPT6, hits give low values 0.149 | S. cerevisiae deletion strains, locus YLR268W, strain sec22, hits give low values 0.115 | S. cerevisiae deletion strains, locus YLR320W, strain mms22, hits give low values 0.777 | S. cerevisiae deletion strains, locus YLR330W, strain CHS5, hits give low values 0.0805 | S. cerevisiae deletion strains, locus YLR342W, strain FKS1 (second series), hits give low values 0.119 | S. cerevisiae deletion strains, locus YLR342W, strain FKS1, hits give low values 0.662 | S. cerevisiae deletion strains, locus YLR357W, strain rsc2, hits give low values 0.656 | S. cerevisiae deletion strains, locus YLR370C, strain arc18, hits give low values 0.334 | S. cerevisiae deletion strains, locus YLR371W, strain rom2, hits give low values 0.0958 | S. cerevisiae deletion strains, locus YLR384C, strain iki3, hits give low values 0.784 | S. cerevisiae deletion strains, locus YLR418C, strain cdc73, hits give low values 0.159 | S. cerevisiae deletion strains, locus YML016C, strain PPZ1, hits give low values 0.0844 | S. cerevisiae deletion strains, locus YML032C, strain rad52, hits give low values 0.103 | S. cerevisiae deletion strains, locus YML120C, strain ndi1, hits give low values 0.617 | S. cerevisiae deletion strains, locus YML124C, strain tub3, hits give low values 0.0933 | S. cerevisiae deletion strains, locus YMR058W, strain fet3, hits give low values 0.901 | S. cerevisiae deletion strains, locus YMR078C, strain ctf18, hits give low values 0.106 | S. cerevisiae deletion strains, locus YMR129W, hits give low values 0.921 | S. cerevisiae deletion strains, locus YMR205C, strain PFK2, hits give low values 0.721 | S. cerevisiae deletion strains, locus YMR223W, strain ubp8, hits give low values 0.0998 | S. cerevisiae deletion strains, locus YMR231W, strain pep5, hits give low values 0.148 | S. cerevisiae deletion strains, locus YMR263W, strain SAP30, hits give low values 0.0929 | S. cerevisiae deletion strains, locus YMR307W, strain GAS1, hits give low values 0.175 | S. cerevisiae deletion strains, locus YNL067W, strain RPL9B, hits give low values 0.0835 | S. cerevisiae deletion strains, locus YNL071W, strain lat1, hits give low values 0.88 | S. cerevisiae deletion strains, locus YNL128W, strain TEP1, hits give low values 0.0962 | S. cerevisiae deletion strains, locus YNL153C, strain GIM3, hits give low values 0.086 | S. cerevisiae deletion strains, locus YNL209W, strain ssb2, hits give low values 0.363 | S. cerevisiae deletion strains, locus YNL233W, strain BNI4, hits give low values 0.0934 | S. cerevisiae deletion strains, locus YNL250W, strain rad50, hits give low values 0.0969 | S. cerevisiae deletion strains, locus YNL271C, strain bni1, hits give low values 0.0916 | S. cerevisiae deletion strains, locus YNL298W, strain CLA4, hits give low values 0.0929 | S. cerevisiae deletion strains, locus YNL307C, strain MCK1, hits give low values 0.102 | S. cerevisiae deletion strains, locus YNL322C, strain KRE1 (second series), hits give low values 0.853 | S. cerevisiae deletion strains, locus YNL322C, strain KRE1, hits give low values 0.0735 | S. cerevisiae deletion strains, locus YNR052C, strain pop2, hits give low values 0.0934 | S. cerevisiae deletion strains, locus YOL006C, strain TOP1, hits give low values 0.155 | S. cerevisiae deletion strains, locus YOL147C, strain pex11, hits give low values 0.0861 | S. cerevisiae deletion strains, locus YOR001W, strain rrp6, hits give low values 0.663 | S. cerevisiae deletion strains, locus YOR061W, strain CKA2, hits give low values 0.065 | S. cerevisiae deletion strains, locus YOR069W, strain VPS5, hits give low values 0.0788 | S. cerevisiae deletion strains, locus YOR070C, strain gyp1, hits give low values 0.404 | S. cerevisiae deletion strains, locus YOR080W, strain dia2, hits give low values 0.349 | S. cerevisiae deletion strains, locus YOR083W, strain WHI5, hits give low values 0.695 | S. cerevisiae deletion strains, locus YOR106W, strain vam3, hits give low values 0.425 | S. cerevisiae deletion strains, locus YOR136W, strain idh2, hits give low values 0.108 | S. cerevisiae deletion strains, locus YOR144C, strain elg1, hits give low values 0.0856 | S. cerevisiae deletion strains, locus YOR184W, strain ser1, hits give low values 0.124 | S. cerevisiae deletion strains, locus YOR265W, strain rbl2, hits give low values 0.845 | S. cerevisiae deletion strains, locus YOR270C, strain vph1, hits give low values 0.438 | S. cerevisiae deletion strains, locus YOR290C, strain snf2, hits give low values 0.169 | S. cerevisiae deletion strains, locus YOR316C, strain cot1, hits give low values 0.0869 | S. cerevisiae deletion strains, locus YPL051W, strain arl3, hits give low values 0.565 | S. cerevisiae deletion strains, locus YPL055C, strain LGE1, hits give low values 0.103 | S. cerevisiae deletion strains, locus YPL078C, strain atp4, hits give low values 0.582 | S. cerevisiae deletion strains, locus YPL106C, strain sse1, hits give low values 0.829 | S. cerevisiae deletion strains, locus YPL240C, strain hsp82, hits give low values 0.889 | S. cerevisiae deletion strains, locus YPL241C, strain CIN2, hits give low values 0.0787 | S. cerevisiae deletion strains, locus YPR119W, strain clb2, hits give low values 0.0923 | S. cerevisiae deletion strains, locus YPR141C, strain kar3, hits give low values 0.096 | S. cerevisiae deletion strains, locus YPR163C, strain tif3, hits give low values 0.102 | S. cerevisiae deletion strains, locus YPR167C, strain met16, hits give low values 0.0927 | S. cerevisiae deletion strains, strain wtn01, hits give low values 0.0926 | S. cerevisiae strains, strain wild type, hits give low values 0.0831
